# Reference: article PMC12136788
# The full ranking holds about 24,000 sequences; the median of “enrichment r” is about 0.99, and the highest 2% start at about 3.7. The sample holds the highest values, similar sequences and a random draw of the others, so the mix is not that of the screen.
# T1: UNK ZnF1-3 (human, UniProt Q9C0B0 31-174)
# T1 sequence: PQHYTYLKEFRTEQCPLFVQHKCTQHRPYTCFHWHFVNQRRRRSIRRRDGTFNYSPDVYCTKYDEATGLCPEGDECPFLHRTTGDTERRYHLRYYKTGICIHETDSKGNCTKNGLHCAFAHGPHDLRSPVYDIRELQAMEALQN
# B1: chr9:127920631:127920632:-_ENSG00000119414_ENST00000456642|hu_mus|motif|central (ssRNA)
# RNA: GGGAGUUCUACAGUCCGACGAUCAAUACGGUCAGGCCACUUAGCCUUUAGUGCAAGAAGAUAAGUGAAGGUCUCCAAACGGUAGUAACCUCUGUCUACAAAAUCACCCAUAAAUAUGUAGUUUGUGUCAGGAACCUGACCUCCCAACAGAGGAUUGAGCAUCA
# B2: chr7:140404665:140404666:+_ENSG00000090266_ENST00000247866|hu_hu|hu_hu_hu_mus_False|1_1 (ssRNA)
# RNA: GGGAGUUCUACAGUCCGACGAUCUGCUCCUACUCGUCCAGAGAGUUUACAGUGUCAGUCCUCGUCAUCAGGAGGGAUUCCCAGUUCUUCAUCUGUCCACUGUGAAGGAUCUGGAUAUGAAAAGUGACCCAGCACAGCUUCUGACAACAGAGGAUUGAGCAUCA
# B3: chr7:109302599:109302600:-_ENSMUSG00000063550_ENSMUST00000070165|mus_mus|FALSE|FALSE (ssRNA)
# RNA: GGGAGUUCUACAGUCCGACGAUCAGAGUCAUCUUCUCCAUCCUGCUGAUUGUUCUCAUCAACAGGUUUGCUCAGGAAGCUAAAUCUUUCUCCAUUUUCUGGAUACUCAGAGGGUGAAGCUAGAUCUUCUGAAUCAUGAUUAACCAACAGAGGAUUGAGCAUCA
# B4: chr8:26227902:26227903:+_ENSG00000221914_ENST00000315985|hu_hu|motif|central (ssRNA)
# RNA: GGGAGUUCUACAGUCCGACGAUCGGAAUGCCAACCCUAAUUCACUUUGUCUUGAAAUAUAUACAGAUUGUUUGUAGUAGCGGCGGCAAUGAUAUUUUCCUUGGGGUGCCAGGCUGUGUGAAGGAUUUUCUUAUUGAAGUCUAGCAACAGAGGAUUGAGCAUCA
# B5: 16983635_16983755_221_5pUTR_ENSMUSG00000063358_ENSMUST00000069107|mouse|control|control (ssRNA)
# RNA: GGGAGUUCUACAGUCCGACGAUCGACCAUCUCCGGGCCCGCCGCCGCCGCCGCCGCCAUGUUGGCUGCACAGCCGCCGCCGCCGCCGCCGCCGCCGCGUUCGGUUCGACGCUUCGCGGCUGCCGCUCGACUUAUGCUGCGCUUCAACAGAGGAUUGAGCAUCA
# B6: chr3:179287964:179287965:+_ENSG00000136518_ENST00000429709|hu_hu|hu_hu_hu_mus_True|18_18 (ssRNA)
# RNA: GGGAGUUCUACAGUCCGACGAUCCUUGAGUGGUGAGAUGGCCUCCAUGUUCUCCCUGGGCACGCGGAGGGCAUUGGUGUCUAUGUAGUAGGUGGGCCCGCCCUGCUUGCCUUUGUCGCCAUCUAUUUCCAUCAUUGUACUUCCCAACAGAGGAUUGAGCAUCA
# Molecular target: T1, UNK ZnF1-3
# Experiment: nsRBNS (natural sequence RNA bind-n-seq); RBNS binding buffer (assumed for nsRBNS): 25 mM Tris pH 7.5, 150 mM KCl, 3 mM MgCl2, 0.01% Triton X-100, 500 ug/ml BSA, 20 U/ml SUPERase-In, 4 C; UNK is unkempt and MSI1 is Musashi-1; names of the RNAs are library labels; protein concentration not given here; high values mean tight binding
row,Binder,binding signal [enrichment R]
1,B1,0.995
2,B2,1.35
3,B3,0.565
4,B4,1.11
5,B5,0.486
6,B6,0.497
